Source: PubChem BioAssay
Most compounds without a hit are left out; they make up all but 3.9% or so of the library.
PLCb3 inh = blocks human PLC-beta3 enzyme activity. Q01970. Purified PLC-beta3, fluorogenic substrate, fluorescence. inhibition, % at 12.2 µM. 0.18% of 370,000 active. AID 720704;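 also: 0% = median of compound wells on plate and 100% = full blocker control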
AHR activator = human AHR activation. P35869. AHR-responsive luciferase reporter cells, luminescence. activation, % at 5 µM. 2.5% of 320,000 active. AID 2796; in the data active = activation above about 47%;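 also: 0% = vehicle wells and 100% = reference agonist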
HGIII-sPLA2 inh = Inhibits HGIII-sPLA2 liposome hydrolysis, primary screen; inhibition, % at 12.2 µM; QFRET BODIPY PC-A2 liposome hydrolysis, fluorescence; 0.56% of 370,000 active; Q9NZ20;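 active = inhibition above mean plus 3 SD of compounds lying within the high and low control bounds, cut at about 19% in these data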;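 also: 0% = median of test compound wells and 100% = no enzyme DMSO wells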
PLC-gamma1 inh = blocks human PLC-gamma1 enzyme activity; P19174; purified PLC-gamma1, fluorogenic substrate, fluorescence; inhibition, % at 12.2 µM; 0.84% of 370,000 active; in the data active = inhibition above about 9.5%
HIF activator = HIF pathway transcriptional activation; activation, % at 7.5 µM (by protocol); 0.32% of 300,000 active; U2OS HRE-luciferase reporter, luminescence; normalized: DMSO 0%, desferrioxamine 100%;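 active = mean activation of at least 10% of the iron chelator positive control signal, with at least half of replicates also reaching 10%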
Yeast superoxide = caloric restriction mimetics inhibiting age-related superoxide in yeast; S. cerevisiae aged cells, superoxide DHE fluorescence; hits give low values; superoxide response (% of plate mean), % at 10 µM; 0.18% of 330,000 active;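 active = superoxide response under a set limit, about three screen SD below normal, cut at about 65% in these data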;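 also: yeast aged for seven days with compound at 30 °C before DHE staining; 100% = average MFI of all compound-treated wells on the plate with controls excluded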
PLCg1 ctr = inhibits human PLC-gamma1 in PLC-beta3 counter-screen | shares compounds with PLC-gamma1 inh | purified PLC-gamma1, fluorogenic substrate, fluorescence | inhibition, % at 12.3 µM | 3.1% of 3,300 active | AID 743258; in the data active = inhibition above about 9.5%
PLCbeta3 conf = human PLC-beta3 inhibition, confirmation. shares compounds with PLC-gamma1 inh. purified PLC-beta3, fluorogenic substrate fluorescence. inhibition, % at 12.3 µM. 1% of 3,300 active
* = called active by the depositor; nt = not tested or not shown. Rule as the data show it, unless noted: active = inhibition above about 11%; inactive = the rest.

SMILES	PLCb3 inh	AHR activator	HGIII-sPLA2 inh	PLC-gamma1 inh	HIF activator	Yeast superoxide	PLCg1 ctr	PLCbeta3 conf
COc1ccc(CNC(=O)O[C@H]2CC[C@@]34CCCN3C(=O)CCC[C@H]4[C@H]2C)cc1	5.6	nt	1.8	3.6	nt	nt	nt	nt
CN(CCc1ccccc1)C(=O)c1ccc(NC(=O)Cc2ccc(NC(=O)C3CCN(C(=O)C4CC4)CC3)cc2)cc1	-0.4	nt	-20.8	-1.1	nt	nt	nt	nt
O=C(Nc1ccc(C(F)(F)F)cc1)OC1CCC12CCC(c1ccccc1)CC2 (stereo not given)	-1.2	nt	8.0	1.1	nt	nt	nt	nt
COc1ccc(S(=O)(=O)N2CCCCCC2)cc1C(=O)N(C)CC(=O)Nc1ccccc1Br	-3.8	-2.0	8.9	10.4*	-0.7	98.2	0.0	0.8
CC1(C(=O)NS(=O)(=O)c2ccc(F)cc2F)CCN1C(=O)c1cccc(F)c1 (stereo not given)	9.1	nt	6.4	12.3*	nt	nt	-6.7	-0.2
CCOC(=O)C(=O)N(Nc1ccccc1C)c1ccccc1C	-3.5	1.9	-7.3	1.6	-0.1	112.6	nt	nt
CCN(C(=O)COC(=O)CCC1CCCC1)c1c(N)n(Cc2ccccc2)c(=O)[nH]c1=O	-2.1	nt	-2.7	0.7	nt	nt	nt	nt
COc1cc(/C=N/Nc2ccc(S(N)(=O)=O)cc2[N+](=O)[O-])cc(OC)c1O	3.5	2.8	-13.5	4.0	-0.4	108.0	nt	nt
COc1ccc2ccccc2c1/C=N/Nc1ccc(Cl)c(C(=O)O)c1	-18.4	10.5	-14.9	-8.7	-0.3	120.9	nt	nt
CC(C)(C)OC(=O)N1CCC2CCN(CCc3ccccc3)CC21 (stereo not given)	0.8	nt	-1.7	1.2	nt	nt	nt	nt
CC(C)CN1C(=O)NC(NC(=O)c2cccnc2)(C(F)(F)F)C1=O (stereo not given)	7.2	-4.2	15.8	10.8*	nt	90.9	-4.9	0.7
O=c1cc([O-])[n+]2c3n1CCCN3CCC2	12.2*	0.1	-1.4	7.3	-0.2	96.6	3.1	1.0
O=C(NCC(c1ccco1)N1CCN(c2ccccc2F)CC1)C(=O)NC1CC1 (stereo not given)	-4.8	0.2	9.0	0.2	-5.1	101.8	nt	nt
COc1ccc(OCc2cc(C(=O)NC(C)Cn3cncn3)no2)c(Cl)c1 (stereo not given)	-8.4	14.0	-31.1	10.7*	1.8	93.2	-9.4	-6.8
Cc1cccc(COCC(Cc2ccccc2)N2CCN(C(=O)c3ccc(Cl)c(Cl)c3)CCC2=O)c1 (stereo not given)	4.3	2.6	-11.8	3.5	0.0	95.8	nt	nt
COc1ccccc1NC(=O)c1ccc(COc2ccccc2OC)o1	-4.0	27.6	-14.7	-4.0	-0.4	106.1	nt	nt
CCOC(=O)N1CCN(C(=O)COc2ccccc2Cl)CC1	10.4	-1.1	-2.8	9.5*	-0.6	100.1	0.5	3.4
COC(=O)c1c(-c2ccc(OC)cc2)c2c(c3c4cc(OC)ccc4n(S(=O)(=O)c4ccc(C)cc4)c13)C(=O)N(C)C2	-94.8	nt	4.6	-67.7	nt	nt	nt	nt
Cc1nc(N2CCOCC2)[nH]c(=O)c1[N+](=O)[O-]	-2.4	-1.7	1.0	12.9*	0.7	75.1	0.5	1.8
Cc1ccc(S(=O)(=O)N2CCCC(C(=O)Nc3c(C)n(C)n(-c4ccccc4)c3=O)C2)cc1 (stereo not given)	2.2	nt	2.0	1.5	nt	nt	nt	nt
CCn1c(SCC(=O)NN=Cc2c[nH]c3ccccc23)nc2ccccc21	-59.2	nt	-25.6	-2.0	nt	nt	nt	nt
CCC(c1nnnn1-c1ccc2c(c1)OCCO2)N1CCN(CC)CC1 (stereo not given)	7.0	nt	7.6	10.5*	nt	nt	-7.0	-53.7
COc1ccc2nc(NC(=O)CCn3cccc3)sc2c1	0.8	6.1	-30.5	1.5	0.2	87.3	nt	nt
O=C(Nc1ccnn1C1CCN(CCCC2CCCC2)CC1)c1ccccc1Cl	-4.0	-1.3	-28.0	10.9*	-0.2	97.2	-2.7	4.1
O=C1NC(=S)SC1=C1CCCC1	3.7	0.6	6.1	25.6*	0.2	89.9	16.2*	-2.4
SMILES	PLCb3 inh	AHR activator	HGIII-sPLA2 inh	PLC-gamma1 inh	HIF activator	Yeast superoxide	PLCg1 ctr	PLCbeta3 conf
Cc1ccc(NC(=O)c2ccc3nc[nH]c3c2)nc1	-5.2	38.8	5.5	-0.9	1.7	106.4	nt	nt
CCOC(=O)[C@]12CCCCC/C=C\1N(Cc1ccc(OC)cc1)C(=O)[C@H]2CC(=O)NCc1ccc(OC)c(OC)c1	-1.5	nt	-6.6	2.2	nt	nt	nt	nt
CCn1nc(C)c(CN2CCN(Cc3ccsc3)C(CCO)C2)c1C (stereo not given)	-2.8	0.6	-2.0	10.0*	0.0	91.7	-0.5	1.1
COc1ccc(CN2CCCC(C(=O)N3CCCC3)C2)c(OC)c1OC (stereo not given)	7.0	nt	5.5	11.2*	nt	nt	1.3	3.3
COCCNC(=O)c1onc(CSc2cccc(OC)c2)c1C(=O)O	-0.3	5.6	3.9	-1.4	-1.1	93.0	nt	nt
c1coc(-c2nc3c4ccccc4ccn3c2Cc2ccsc2)c1	-59.7	nt	-4.3	-37.7	nt	nt	nt	nt
COC(=O)C1CN(C2CC2)CCS(=O)(=O)N1Cc1cn(Cc2ccc(F)cc2)nn1 (stereo not given)	0.0	nt	5.2	2.8	nt	nt	nt	nt
CC1CCCCN1S(=O)(=O)c1ccc(N(C(=O)c2cnccn2)C(C(=O)NC2CCCCC2)c2cccs2)cc1 (stereo not given)	3.5	1.8	-5.7	12.4*	-0.2	78.8	-6.7	-3.0
CCOC(=O)c1ccc(-c2ccc3oc(-c4ccsc4)cc(=O)c3c2)cc1F	-1.2	-0.2	13.9	10.1*	nt	109.4	-17.4	-13.8
CCCCc1ccc(N2C(=NC(=O)C3CCCO3)SC3CS(=O)(=O)CC32)cc1 (stereo not given)	-3.7	3.2	-11.4	9.6*	0.0	101.0	-3.8	-1.0
O=C(Nc1cccnc1)c1ccccc1Oc1ccccc1	10.7*	15.8	16.9	5.1	1.4	106.9	-10.5	-1.0
C[C@H]1C(=O)N2[C@@H](C[C@]3(c4c[nH]c5ccccc45)c4ccccc4N(S(=O)(=O)c4ccccc4)[C@H]23)C(=O)N1C	-2.9	nt	-16.7	-2.4	nt	nt	nt	nt
COC(=O)[C@@]12CCCCC3=C1N(CCC3)C(=O)[C@H]2CC(=O)NCc1cccc(C(F)(F)F)c1	3.0	nt	-12.5	1.6	nt	nt	nt	nt
O=C(Nc1nnc([C@H]2C[C@H](O)[C@@H](CO)O2)s1)c1ccccc1F	1.0	nt	6.7	-2.5	nt	nt	nt	nt
O=C(OCc1ccccc1Cl)c1cccnc1Cl	7.8	1.7	0.5	13.9*	0.3	119.5	-8.0	-2.1
COc1ccccc1C(=O)COC(=O)/C=C/c1ccccc1	-3.2	-1.9	-16.4	9.6*	2.6	100.1	-6.3	-11.6
C/C(=N\NC(=O)c1nnn(-c2nonc2N)c1CSc1ccc(C)cc1)c1cccs1	0.5	nt	12.2	10.1*	nt	nt	-10.8	-6.3
